# Data published in PubChem BioAssay.
# Active and inactive are the calls of the source. Unless noted, the rule behind the calls is not given here.
# Key:
# [1] = resazurin metabolic signal in HepG2 cells – cell-based, resazurin fluorescence, 24 h, PK04 Diversity Set, profiling panel (AID 1172); settings: HepG2 viability, higher = more signal
# [2] = budding yeast growth changes without added modifier – OD600, strain BY4716, 24 h, basal condition, primary screen (AID 1173); settings: S. cerevisiae BY4716 growth, OD600, 24 h; higher = more signal, called active from +8 up or from −8 down
# [3] = viability profiling in MM1S myeloma cells – cell-based, resazurin fluorescence, basal, 24 h, PK04 Diversity Set, profiling panel (AID 1174); settings: higher = more signal, called active from +8 up or from −8 down;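 note: MM1S multiple myeloma cell line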
# [4] = target: Dihydroorotate dehydrogenase (quinone), mitochondrial (Plasmodium falciparum (isolate 3D7)) (UniProt Q08210); experiment: inhibition of P. falciparum DHODH – biochemical, C-terminal His tag, absorbance 600 nm, primary screen (AID 1175); settings: PfDHODH enzyme, DCIP absorbance 600 nm; higher = more signal, called active from +8 up or from −8 down;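 note: recombinant parasite enzyme with a five histidine tag at its C terminus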
# [5] = inhibition of PAO1 biofilm formation – strain PAO1, LB-PBS medium, absorbance 600 nm, primary screen (AID 1176); settings: P. aeruginosa PAO1 growth/biofilm, A600, 12 h; higher = more signal
# [6] = growth modulation of vineyard yeast isolate – strain RM11-1a, OD600, basal, 24 h, primary screen (AID 1177);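 note: cultures grown under basal conditions with no added stressor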; settings: S. cerevisiae RM11-1a growth, OD600, 24 h; higher = more signal, called active from +8 up or from −8 down
# [7] = growth of efflux-deficient E. coli DRC39 – strain DRC39, OD650, 24 h, E. coli filamentation inducers, primary screen (AID 1178);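 note: growth measured as culture turbidity by optical density at 650 nm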; settings: E. coli DRC39 acrAB, higher = more signal, called active from +8 up or from −8 down
# [8] = growth of efflux-deficient E. coli DRC39 – strain DRC39, OD650, 48 h, E. coli filamentation inducers, primary screen (AID 1179);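 note: screen aims at cell division blockers that make cells filament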; settings: E. coli DRC39 delta-acrAB growth, higher = more signal, called active from +8 up or from −8 down
# [9] = viability profiling in RPMI8226 myeloma cells – cell-based, resazurin fluorescence, basal, 24 h, PK04 Diversity Set, profiling panel (AID 1180); settings: higher = more signal;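 note: RPMI8826 multiple myeloma cell line at 5000 cells per well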
# [10] = target: E3 ubiquitin-protein ligase XIAP (Homo sapiens) (UniProt P98170); experiment: small molecules binding XIAP protein – biophysical, small-molecule microarray, fluorescence 635 nm, primary screen (AID 1181); settings: higher = more signal;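 note: score merges 667 nm emission and signal to noise over triplicate slides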
# [11] = tested on: XIP peptide (Xip251-270) binding; experiment: XIP fragment 251-270 binding compounds – biochemical, small-molecule microarray, fluorescence 635/667 nm, 0.1 µg/mL protein, primary screen (AID 1182); settings: fluorescent protein binding, 635 nm, higher = more signal, called active from +8 up or from −8 down
# XIP peptide (Xip251-270) = experiment: compounds binding XIP fragment 251-270 – biochemical, small-molecule microarray, fluorescence 635/667 nm, 0.5 µg/mL protein, primary screen (AID 1183); settings: fluorescence 635 nm, higher = more signal
# [12] = blood-stage malaria parasite viability loss – strain 3D7, DAPI fluorescence, 100 nL, primary screen (AID 1184);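 note: parasites grown inside human red blood cells in medium with human serum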; settings: P. falciparum 3D7 growth, 3 d, higher = more signal
# [13] = target: Homeobox protein Hox-A13 (Mus musculus) (UniProt Q62424); experiment: disruptors of Hoxa13 oligonucleotide interaction – biochemical, fluorescence polarization, labeled oligonucleotide, primary screen (AID 1185); settings: Hoxa13:DNA binding, 15 min, higher = more signal, called active from +8 up or from −8 down
# [14] = blockers of DNA damage checkpoint Chk1 activation – imaging, HeLa, hydroxyurea, phospho-Chk1 antibody, percent positive cells, primary screen (AID 1186); settings: hydroxyurea-induced phospho-Chk1 immunofluorescence imaging, higher = more signal
# [15] = blockers of DNA damage checkpoint Chk1 activation – imaging, HeLa, hydroxyurea, phospho-Chk1 nuclear intensity, primary screen (AID 1187); settings: hydroxyurea-induced phospho-Chk1 immunofluorescence imaging, higher = more signal
# Chain of Dihydroorotate dehydrogenase (quinone), mitochondrial (Plasmodium falciparum (isolate 3D7)) (Q08210 whole entry, looked up): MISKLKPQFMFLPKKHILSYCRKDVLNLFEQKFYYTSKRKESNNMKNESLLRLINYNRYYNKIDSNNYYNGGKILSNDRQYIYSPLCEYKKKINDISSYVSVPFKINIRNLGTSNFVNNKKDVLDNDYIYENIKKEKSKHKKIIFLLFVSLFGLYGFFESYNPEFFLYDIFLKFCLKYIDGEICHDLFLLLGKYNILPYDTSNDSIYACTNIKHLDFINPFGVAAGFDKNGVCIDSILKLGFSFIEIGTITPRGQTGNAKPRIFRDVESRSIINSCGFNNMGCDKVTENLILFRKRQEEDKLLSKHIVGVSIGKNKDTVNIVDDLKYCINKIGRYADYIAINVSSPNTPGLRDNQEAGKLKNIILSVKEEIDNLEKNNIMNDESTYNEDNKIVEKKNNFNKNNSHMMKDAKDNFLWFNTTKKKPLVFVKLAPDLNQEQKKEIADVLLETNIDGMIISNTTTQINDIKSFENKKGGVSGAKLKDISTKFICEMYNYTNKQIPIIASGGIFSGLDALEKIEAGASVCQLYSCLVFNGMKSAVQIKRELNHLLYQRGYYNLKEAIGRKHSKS
# Chain of Homeobox protein Hox-A13 (Mus musculus) (Q62424 whole entry, looked up): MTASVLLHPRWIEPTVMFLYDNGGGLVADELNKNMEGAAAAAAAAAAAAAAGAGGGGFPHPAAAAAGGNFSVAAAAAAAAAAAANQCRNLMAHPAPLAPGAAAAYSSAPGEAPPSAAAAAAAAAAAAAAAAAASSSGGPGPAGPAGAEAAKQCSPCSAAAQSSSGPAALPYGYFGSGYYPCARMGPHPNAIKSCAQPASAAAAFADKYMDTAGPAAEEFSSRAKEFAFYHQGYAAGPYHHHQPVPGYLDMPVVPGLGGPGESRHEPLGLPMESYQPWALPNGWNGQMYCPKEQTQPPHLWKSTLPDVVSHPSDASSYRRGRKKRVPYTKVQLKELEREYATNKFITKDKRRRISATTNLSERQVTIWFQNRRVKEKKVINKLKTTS
# Chain of E3 ubiquitin-protein ligase XIAP (Homo sapiens) (P98170 whole entry, looked up, the tested form may be a part): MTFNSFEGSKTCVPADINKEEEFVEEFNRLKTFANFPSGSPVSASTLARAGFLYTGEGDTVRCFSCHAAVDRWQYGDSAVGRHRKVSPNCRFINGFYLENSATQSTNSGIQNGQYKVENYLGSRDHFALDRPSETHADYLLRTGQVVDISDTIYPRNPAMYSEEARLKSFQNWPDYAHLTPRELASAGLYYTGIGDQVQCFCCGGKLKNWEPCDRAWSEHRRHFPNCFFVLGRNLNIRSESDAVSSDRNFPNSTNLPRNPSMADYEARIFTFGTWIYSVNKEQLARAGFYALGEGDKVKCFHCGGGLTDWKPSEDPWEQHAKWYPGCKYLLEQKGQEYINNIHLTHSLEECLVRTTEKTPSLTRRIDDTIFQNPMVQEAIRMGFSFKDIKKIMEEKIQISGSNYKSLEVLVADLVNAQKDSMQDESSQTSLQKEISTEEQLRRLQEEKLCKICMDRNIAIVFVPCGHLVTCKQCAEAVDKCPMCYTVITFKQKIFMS
Compound,z-score [1],z-score [2],z-score [3],composite z-score [4],z-score [5],z-score [6],z-score [7],z-score [8],z-score [9],composite z-score [10],composite z-score [11],composite z-score (XIP peptide (Xip251-270)),z-score [12],z-score [13],z-score [14],z-score [15]
COC(=O)c1ccc(C#CC(NP(=O)(c2ccccc2)c2ccccc2)c2ccccc2)cc1 (centres undefined),-0.0848,0.441 (inactive),0.693 (inactive),-3.37 (inactive),0.231 (inactive),0.919 (inactive),0.37 (inactive),0.369 (inactive),1.26,0.063,0.238 (inactive),-0.0253,-0.253,-3.02 (inactive),-1.14 (inactive),-1.03 (inactive)
O=C1C[C@@](C(=O)NC2CC2)(c2ccc([N+](=O)[O-])cc2)[C@@H](c2ccc(CO)cc2I)N1CC12CC3CC(CC(C3)C1)C2,-3.54,0.579 (inactive),-6.88 (inactive),1.59 (inactive),1.2 (inactive),2.54 (inactive),-0.56 (inactive),-0.869 (inactive),-5.45,-0.095,0.479 (inactive),0.687,-1.29,-3.64 (inactive),-0.174 (inactive),-0.372 (inactive)
CC(C)=C1C(=O)C(c2ccccc2)=C2CN3C(=O)N(CCc4ccccc4)C(=O)[C@]3(Cc3ccccc3)[C@H]21,-1.18,0.66 (inactive),-0.692 (inactive),0.223 (inactive),0.178 (inactive),0.071 (inactive),-0.652 (inactive),-0.295 (inactive),-0.693,-0.122,-0.315 (inactive),-0.78,-0.774,-0.972 (inactive),0.844 (inactive),0.84 (inactive)
O=C/C=C/c1ccccc1Cl,0.965,-7.23 (inactive),0.413 (inactive),-0.516 (inactive),-0.227 (inactive),-1.17 (inactive),0.834 (inactive),0.496 (inactive),2.16,-0.0393,0.0944 (inactive),-0.264,0.316,-0.26 (inactive),0.152 (inactive),0.0674 (inactive)
CO[C@H]1O[C@H](CO)[C@@H](OC(=O)Nc2ccc3c(c2)OCO3)[C@H](OC(=O)Nc2ccccc2)[C@@H]1OC(=O)Nc1ccccc1,-0.671,-0.328 (inactive),-1.24 (inactive),-0.0612 (inactive),0.345 (inactive),1.13 (inactive),0.399 (inactive),-0.409 (inactive),-0.682,0.319,1.06 (inactive),0.649,-1.76,-5.39 (inactive),0.171 (inactive),0.889 (inactive)
COC(=O)C(CC#Cc1ccc2c(c1)[C@]1(C(=O)N2)[C@H](C(=O)N2CCCCCCC2)[C@H]2C(=O)O[C@H](c3ccccc3)[C@H](c3ccccc3)N2[C@@H]1c1ccc(O)cc1)C(=O)OC,0.436,-0.636 (inactive),0.636 (inactive),-0.665 (inactive),0.473 (inactive),-0.016 (inactive),-0.177 (inactive),-0.312 (inactive),0.402,0.0512,0.431 (inactive),0.459,-1.39,1.11 (inactive),-0.197 (inactive),-0.109 (inactive)
COc1cc2c(cc1OC)CN(C(=O)[C@H]1[C@@H]3C(=O)O[C@@H](c4ccccc4)[C@@H](c4ccccc4)N3[C@@H](c3ccccc3OCCO)[C@]13C(=O)Nc1ccc(C#CC4(O)CCCCCC4)cc13)CC2,0.714,0.0302 (inactive),-0.492 (inactive),0.682 (inactive),2.63 (inactive),2.15 (inactive),0.667 (inactive),1.61 (inactive),0.248,-0.12,1.62 (inactive),0.837,-2.14,1.74 (inactive),-0.0766 (inactive),0.196 (inactive)
C=CCC(OC(C)=O)[C@@H]1[C@@H](N(Cc2ccc(-c3cccc(C(F)(F)F)c3)o2)C(=O)Cc2ccc(F)cc2)c2cc(OCCCO)ccc2N1C(=O)c1ccc(-c2ccccc2)cc1 (some centres undefined),-0.138,-0.0284 (inactive),0.314 (inactive),-0.262 (inactive),1.11 (inactive),-0.12 (inactive),-0.124 (inactive),-0.143 (inactive),0.171,-0.184,-0.403 (inactive),-0.829,-0.294,-1.2 (inactive),0.634 (inactive),-0.385 (inactive)
CCC1=C2CN(Cc3ccccc3Br)[C@@H]([C@@H](O)Cc3ccccc3)C2C=CCC1 (some centres undefined),0.596,-5.76 (inactive),-1.3 (inactive),-2.74 (inactive),-0.693 (inactive),-0.177 (inactive),1 (inactive),0.441 (inactive),-1.25,0.0451,-0.314 (inactive),0.509,-1.92,-7.8 (inactive),-0.0994 (inactive),-0.311 (inactive)
Cc1ccc(S[C@]2(C(=O)NC3CC3)CC(=O)N(Cc3cc(C(F)(F)F)cc(C(F)(F)F)c3)[C@@H]2c2ccc(CO)cc2)cc1,1.1,-1.03 (inactive),0.219 (inactive),-2.37 (inactive),0.214 (inactive),-0.921 (inactive),0.327 (inactive),0.561 (inactive),1.25,0.209,0.503 (inactive),-0.0124,-0.442,-2.7 (inactive),-0.144 (inactive),-0.0725 (inactive)
COC(=O)C1=CC(c2ccc(CO)cc2)=CC(c2cccs2)N(Cc2cccc(OC(F)(F)F)c2)C=C1C(=O)OC (centres undefined),-0.55,-0.871 (inactive),-1.67 (inactive),-5.67 (inactive),0.683 (inactive),1.62 (inactive),0.0045 (inactive),-0.964 (inactive),-0.701,0.109,2.19 (inactive),0.79,-1.91,-8.1 (active),0.311 (inactive),0.206 (inactive)
O=C1C2C=CC(C(O)Cc3ccccc3)N(Nc3ccc([N+](=O)[O-])cc3)C2C(=O)N1c1ccccc1 (centres undefined),-0.346,-0.168 (inactive),-0.824 (inactive),-0.75 (inactive),0.946 (inactive),-0.518 (inactive),-1.22 (inactive),0.0196 (inactive),-0.358,0.202,2.76 (inactive),-0.224,-0.463,-5.69 (inactive),0.433 (inactive),-0.541 (inactive)
COC(=O)Cn1c(C(=O)N2CCCC2)cc2c1C[C@H]1CN(C(=O)c3ccccc3)[C@@](Cc3ccc(OC)cc3)(C(=O)OC)[C@@H]21,0.101,1.5 (inactive),-2.14 (inactive),-0.632 (inactive),0.259 (inactive),0.569 (inactive),-0.506 (inactive),-0.031 (inactive),-2.1,0.311,0.516 (inactive),0.518,-1.48,-3.21 (inactive),0.847 (inactive),0.487 (inactive)
CC(C)C[C@@H]1NC(=O)[C@H](CC(C)C)NC(=O)[C@@]23C(=O)N[C@@H](Cc4ccccc4)C2[C@H](C)[C@@]2(C)O[C@H]2C3/C=C/CC/C=C/CNC1=O (some centres undefined),-0.0096,-0.737 (inactive),0.229 (inactive),-0.744 (inactive),0.179 (inactive),0.569 (inactive),0.794 (inactive),-0.103 (inactive),0.0441,-0.02,-0.404 (inactive),0.674,-1.52,-6.55 (inactive),-0.218 (inactive),-0.0919 (inactive)
C=C[C@H](OC)[C@@H](OC(=O)Nc1ccc(SC)cc1)c1ccc(O)c(F)c1,-0.0359,-2.99 (inactive),0.0545 (inactive),-2.05 (inactive),1.88 (inactive),-0.703 (inactive),0.543 (inactive),0.519 (inactive),0.035,-0.192,2.52 (inactive),0.719,0.188,-2.14 (inactive),-1.07 (inactive),-0.478 (inactive)
COc1ccc(NN2C(C(O)c3cc(OC)c(OC)c(OC)c3)C=CC3C(=O)N(C4CCCCC4)C(=O)C32)cc1 (centres undefined),-0.665,-0.376 (inactive),-0.946 (inactive),-0.41 (inactive),0.89 (inactive),0.389 (inactive),-1.02 (inactive),0.187 (inactive),-1.48,0.147,-0.0682 (inactive),0.758,-1.11,-4.58 (inactive),0.071 (inactive),-0.378 (inactive)
C#CCNC(/C=C/c1ccccc1)CO (centres undefined),-0.316,0.668 (inactive),-0.498 (inactive),0.657 (inactive),0.449 (inactive),1.62 (inactive),0.238 (inactive),0.188 (inactive),-0.153,0.0338,-0.447 (inactive),0.0391,-0.414,-1.21 (inactive),0.0357 (inactive),0.237 (inactive)
[N-]=[N+]=NCc1ccccc1C[C@@]1(C(=O)O)N=C(c2ccc(OCCCO)cc2)O[C@@H]1c1ccccc1N=[N+]=[N-],0.0549,-1 (inactive),-1.47 (inactive),0.313 (inactive),0.755 (inactive),-0.268 (inactive),0.604 (inactive),0.331 (inactive),-0.876,0.0524,-0.321 (inactive),0.908,-2.15,-4.16 (inactive),-1.08 (inactive),-0.884 (inactive)
O=C1C[C@@](C(=O)NCCN2CCOCC2)(c2ccc([N+](=O)[O-])cc2)[C@@H](c2ccc(CO)cc2)N1C1CCCCC1,-0.0886,-0.359 (inactive),0.836 (inactive),0.231 (inactive),0.292 (inactive),-0.206 (inactive),0.497 (inactive),0.274 (inactive),0.906,-0.142,1.01 (inactive),0.818,-1.6,-4.21 (inactive),-0.0132 (inactive),0.434 (inactive)
